Screens (PubChem)
Sampled rows, rich in hits. Any-hit rate of the full collection: about 1.3%.
EPAC2 agonist: EPAC2 (human) agonism | Potency, µM (highest dose often 154 µM), actives largely listed as activators | 360,000 tested, 0.079% active | EPAC2 activation, biochemical qHTS; response scale: 100% = 6.5 mM cAMP response | Q8WZA2; note: nearly all actives have a fitted effect of over 50% in size
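Each well held 100 nM EPAC2, 250 nM RAP1B-BODIPY-GDP and 50 uM GDP. Fluorescence, read at 5-min intervals to 30 min, was referenced to a 6.5 mM cAMP positive control.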
EPAC1 antag: EPAC1 (human) antagonism | O95398 | EPAC1 GEF assay, Rap1b-BODIPY-GDP exchange fluorescence | Potency, µM (doses to about 115 µM), most hits filed as inhibitors | 360,000 tested, 0.14% active | AID 720709; note: nearly all actives have a fitted effect of over 50% in size
Target sequence (O95398 whole entry, looked up): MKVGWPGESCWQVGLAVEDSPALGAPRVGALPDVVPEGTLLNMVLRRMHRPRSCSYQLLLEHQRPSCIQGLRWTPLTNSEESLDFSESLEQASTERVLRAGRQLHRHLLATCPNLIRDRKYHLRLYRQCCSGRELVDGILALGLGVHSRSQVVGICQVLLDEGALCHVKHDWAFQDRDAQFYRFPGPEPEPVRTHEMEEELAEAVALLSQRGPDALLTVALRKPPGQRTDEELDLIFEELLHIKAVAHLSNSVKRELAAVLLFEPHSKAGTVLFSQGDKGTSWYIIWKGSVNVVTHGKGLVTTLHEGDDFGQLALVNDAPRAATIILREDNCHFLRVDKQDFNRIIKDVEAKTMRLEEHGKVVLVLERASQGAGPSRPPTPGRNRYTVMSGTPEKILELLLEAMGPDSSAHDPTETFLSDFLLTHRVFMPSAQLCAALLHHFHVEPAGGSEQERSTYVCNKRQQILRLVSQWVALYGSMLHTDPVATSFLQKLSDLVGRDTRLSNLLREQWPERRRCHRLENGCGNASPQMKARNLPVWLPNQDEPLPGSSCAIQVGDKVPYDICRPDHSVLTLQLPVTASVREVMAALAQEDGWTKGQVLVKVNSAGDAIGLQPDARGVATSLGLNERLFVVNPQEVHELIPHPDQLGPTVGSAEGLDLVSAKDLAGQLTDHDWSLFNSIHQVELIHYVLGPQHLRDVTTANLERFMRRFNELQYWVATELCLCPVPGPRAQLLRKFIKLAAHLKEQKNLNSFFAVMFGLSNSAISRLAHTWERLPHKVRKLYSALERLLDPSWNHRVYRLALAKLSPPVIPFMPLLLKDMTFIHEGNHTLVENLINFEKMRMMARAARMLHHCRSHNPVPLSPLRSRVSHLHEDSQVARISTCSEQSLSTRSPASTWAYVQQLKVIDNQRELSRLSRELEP
BRCA1 expr up: BRCA1 expression activation; MCF7-BRCA1-FFLuc reporter, luminescence, 48 h; response scale: scaled: vehicle 0%, 10 µM genistein 100%; Potency, µM (doses to about 46.1 µM), actives largely listed as activators; 380,000 tested, 1.1% active; note: nearly all actives have a fitted effect of over 80% in size
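MCF7-BRCA1-FFLuc cells, 2000/well in phenol-red-free MEM, attached 2 h then treated 48 h at 37 C. Luciferase luminescence read 15 min after reagent; normalized to genistein maximum activation (10microM) and DMSO, concentration-response fitted.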
RGS4 inh: blocks human RGS4-accelerated GTP hydrolysis | 390,000 tested, 0.039% active | Transcreener GDP fluorescence polarization, RGS4-accelerated GTP hydrolysis | Potency, µM (titrated, usually from 114 µM), actives largely listed as inhibitors | AID 504845 | P49798; note: nearly all actives have a fitted effect of over 75% in size
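MLSMR compounds (23 nl, pin-transferred) preincubated 10 min at room temperature with a 500nM (2x) first reagent, then RGS4 at 900nM (2x) plus Transcreener GDP mix added; fluorescence polarization (620/688 nm) read before and after 90 min at 30 °C.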
EPAC1 agonist: agonists of human EPAC1 | Potency, µM (highest dose often 154 µM), actives largely listed as activators | 360,000 tested, 0.073% active | EPAC1 agonist qHTS, biochemical assay; response scale: 100% = response to 6.5 mM cAMP | O95398; note: nearly all actives have a fitted effect of over 60% in size
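Nucleotide exchange assay: 100 nM EPAC1 with 250 nM Rap1B loaded with BODIPY-GDP and 50 uM GDP, room temperature. Fluorescence (480/540 nm) read every 5 min for 30 min; signal change normalized to 6.5 mM cAMP as full agonist.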
EPAC2 antag: antagonists of human EPAC2. EPAC2 GEF exchange of Rap1B-BODIPY-GDP, fluorescence. Potency, µM (doses to about 114 µM), hits mostly inhibitors. 360,000 tested, 0.18% active. AID 720708; note: nearly all actives have a fitted effect of over 45% in size
Each line names hits and unclear results; the compound was inactive in the other large screens; ! = not active in a repeat. Calls come from the whole dose curve; as a rule, active = well fitted curve in the direction sought with a large enough effect; inconclusive = small, poorly fitted or top-dose-only effect, or another doubt; inactive = no such curve, though single readings can be large; an effect the other way counts as inactive or inconclusive.

Cc1nc(-c2ccc3c(c2)OCCCO3)cs1	BRCA1 expr up 2.51µM
COc1ccc(OC)c(C(O)CNC(=O)CN)c1 (configuration not stated)	none
Cc1cc(C)cc(NC(=O)c2cc(Cl)sc2Cl)c1	none
O=C(O)/C=C\C(=O)Nc1ccccc1C#Cc1ccc(Br)cc1	EPAC2 antag 10µM
COc1cc(/C=C/c2cc(C(=O)O)c3ccccc3n2)ccc1OC(F)F	EPAC1 antag inconclusive, BRCA1 expr up 2.5µM, EPAC2 antag inconclusive
COc1ccccc1NC(=O)Nc1nnc(CC(=O)Nc2ccccc2C)s1	none
O=C(Nc1ccc2nc3n(c(=O)c2c1)CCCC3)c1ccccc1F	BRCA1 expr up inconclusive
CCN1CCCc2cc(CN(CCN3CCOCC3)C(=S)Nc3cccc(OC)c3)ccc21	none
Cc1nc2ccc3nc(NC(=O)c4ccc5c(c4)OCCO5)sc3c2s1	BRCA1 expr up 8.91µM!, RGS4 inh inconclusive
O=C1OC(c2ccc3ccccc3c2O)(c2ccc3ccccc3c2O)c2ccccc21	EPAC1 antag 56µM, RGS4 inh inconclusive
O=C(O)c1cnn(-c2nc(-c3ccc(Cl)cc3)cs2)c1C(F)(F)F	BRCA1 expr up 4.5µM, EPAC2 antag inconclusive
O=[N+]([O-])c1ccccc1/C=C/C=N/N1CCCCC1	BRCA1 expr up 2.8µM
O=c1c(Cl)c(N2CCOCC2)cnn1-c1ncc(C(F)(F)F)cc1Cl	none
COc1ccc(N2C(=O)C3C4C=CC(C4)C3C2=O)c([N+](=O)[O-])c1 (configuration not stated)	none
FC(F)Oc1ccc(C2N=C(c3ccccc3)NO2)cc1 (configuration not stated)	BRCA1 expr up 4.5µM
CC(C)COc1ccc(-c2nnn(CC(=O)N3CCCC3)n2)cc1	BRCA1 expr up 10µM
O=C(c1ccc(Cl)s1)N1CCc2ccccc21	BRCA1 expr up 11µM
COc1ccc(-n2c(C)nn(CCOc3ccccc3)c2=O)cc1	BRCA1 expr up 10µM
O=C1C[C@H]2[C@H](CO)[C@@H](OC(=O)c3ccc(-c4ccccc4)cc3)C[C@H]2O1	BRCA1 expr up 13µM
CCOC(=O)c1ccc(NC(=O)c2nn(C)cc2Br)cc1	BRCA1 expr up 5µM
O=[N+]([O-])c1cccc(/C=N/N2CCN(Cc3ccccc3)CC2)c1	BRCA1 expr up 13µM
Cc1cccc(N2CCN(C(=O)c3ccc(NS(=O)(=O)c4ccc5[nH]c(=O)[nH]c5c4)cc3)CC2)c1C	none
O=C(CC(=O)c1ccccc1)Nc1cccnc1Cl	BRCA1 expr up 7.1µM
O=C(Nc1nnc(-c2ccc(F)cc2)s1)c1ccco1	BRCA1 expr up 2.82µM
COc1ccc(/C=C/C(=O)Nc2ccccc2)cc1OC	BRCA1 expr up 11µM
COc1ccc(C(=O)NCCCSc2ccccc2)cc1F	none
c1ccc(-c2ccc(-c3csnn3)cc2)cc1	BRCA1 expr up 7.9µM
CCCc1cc(=O)n2[nH]c(-c3ccc(Cl)cc3)cc2n1	BRCA1 expr up 7.08µM
Cc1nn(CC(=O)NCc2ccccc2)c(C)c1[N+](=O)[O-]	none
Cc1ccc(S(=O)(=O)N2[C@@H](c3ccc(Cl)cc3)C(C(=O)O)=CC[C@H]2c2ccc(C(C)C)cc2)cc1	EPAC1 antag 50.1µM, EPAC2 antag inconclusive
O=C(NNC(=O)c1ccc2nc[nH]c2c1)c1ccccc1	none
COc1cccc(NC(=O)Nc2ccc3nsnc3c2)c1	BRCA1 expr up 7.1µM
O=c1oc2ccccc2c(NC(c2ccccc2)c2ccccc2)c1[N+](=O)[O-]	none
O=C1S/C(=C\c2cccs2)C(=O)N1c1ccc(O)cc1	BRCA1 expr up 11µM
CC(C)c1cc(C(=O)Nc2cccc(Cl)c2)no1	BRCA1 expr up 7.08µM
CCN1C(=O)/C(=C/C=C2/CCCN2C)OC1=S	BRCA1 expr up 7.08µM
